Laboratory results taken from PubChem BioAssay (NCATS).
Records with an inconclusive call do not appear. Active and inactive are the calls of the source. Calls come from the whole dose curve; as a rule, active = well fitted inhibition curve with a large enough effect; inconclusive = small, poorly fitted or top-dose-only effect; inactive = flat fitted curve, though single readings scatter.

target: Ubiquitin carboxyl-terminal hydrolase 1 (Homo sapiens) (UniProt O94782); experiment: Inhibitors of USP1/UAF1: Pilot qHTS (AID 504865); conditions: purified USP1/UAF1, Ub-rhodamine cleavage fluorescence; series mostly up to 114 µM; activity change, negative = inhibition: at the top concentration; note: nearly all actives have a fitted effect of over 35% in size;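 for activity change, negative = inhibition: rhodamine fluorescence freed from ubiquitin-rhodamine substrate followed over time; top concentration of the series differs between compounds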
Summary of the method: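 USP1/UAF1 complex at 1 nM preincubated 15 min at room temperature with compound, then Ub-Rho substrate added at 150 nM final. Fluorescence (480/540 nm) read kinetically in 50 mM HEPES pH 7.8, 0.5 mM EDTA, 1 mM TCEP, 0.1 mg/ml BSA, 0.01% Tween-20.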
% is set by controls: 0 for no effect and ±100 for the full control effect; potency is the fitted concentration of half-maximal effect.

Ubiquitin carboxyl-terminal hydrolase 1 (Homo sapiens), sequence (O94782 whole entry, looked up): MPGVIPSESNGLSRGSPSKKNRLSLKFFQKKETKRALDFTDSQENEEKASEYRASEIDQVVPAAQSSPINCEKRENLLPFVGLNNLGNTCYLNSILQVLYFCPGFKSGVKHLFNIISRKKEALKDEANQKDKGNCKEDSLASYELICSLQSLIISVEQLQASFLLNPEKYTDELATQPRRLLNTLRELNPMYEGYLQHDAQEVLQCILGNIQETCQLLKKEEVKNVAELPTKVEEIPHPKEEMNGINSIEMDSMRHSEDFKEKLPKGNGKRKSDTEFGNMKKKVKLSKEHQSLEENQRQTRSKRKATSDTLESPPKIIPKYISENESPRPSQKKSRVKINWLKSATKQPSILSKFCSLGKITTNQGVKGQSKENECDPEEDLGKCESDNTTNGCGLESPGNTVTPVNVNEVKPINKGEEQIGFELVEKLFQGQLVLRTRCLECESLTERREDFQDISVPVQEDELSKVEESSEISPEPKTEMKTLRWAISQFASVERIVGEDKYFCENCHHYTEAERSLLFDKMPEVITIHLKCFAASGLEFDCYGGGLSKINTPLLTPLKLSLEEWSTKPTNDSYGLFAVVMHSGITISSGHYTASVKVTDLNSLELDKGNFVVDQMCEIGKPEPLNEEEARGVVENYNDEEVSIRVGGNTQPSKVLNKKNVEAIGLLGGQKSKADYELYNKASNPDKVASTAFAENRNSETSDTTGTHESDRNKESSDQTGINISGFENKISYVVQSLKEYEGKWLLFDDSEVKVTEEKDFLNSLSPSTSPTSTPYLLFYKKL

Compound | activity change, negative = inhibition | Potency
CCCCCCCCCC(=O)NO | -6.17% (inactive) | 
CCN(CC)C(=O)c1cccnc1 | -4.35% (inactive) | 
OC1OC[C@@H](O)[C@H](O)[C@@H]1O (stereo partly drawn) | -4.16% (inactive) | 
FCOC(C(F)(F)F)C(F)(F)F | 3.06% (inactive) | 
OCC(O)CO | -4.76% (inactive) | 
C=CC[N+]1([C@H]2C[C@H]3[C@@H]4CC[C@H]5C[C@H](O)[C@@H](N6CCOCC6)C[C@]5(C)[C@H]4CC[C@]3(C)[C@H]2OC(C)=O)CCCC1 | -2.84% (inactive) | 
NC(=O)C1c2ccccc2CCc2ccccc21 | -6.59% (inactive) | 
O=C(O)c1ccc(OCCn2ccnc2)cc1 | -7.06% (inactive) | 
OCC1(CO)COC(C(Cl)(Cl)Cl)OC1 | -7.45% (inactive) | 
OCl | -5.21% (inactive) | 
NC(=S)N=Nc1ccc(NN=C(N)N)cc1 |  | 44.7 µM (active)
CC[C@H]1OC(=O)[C@H](C)[C@@H](O[C@H]2C[C@@](C)(OC)[C@@H](O)[C@H](C)O2)C(C)[C@@H](O[C@@H]2O[C@H](C)C[C@H](N(C)C)[C@@H]2O)[C@](C)(OC)C[C@@H](C)C(=O)[C@H](C)[C@@H](O)[C@]1(C)O (stereo partly drawn) | -1.01% (inactive) | 
CC1C(=O)CC2C3(C)CCC2(C(C)C(=O)O)C(=O)C13 (stereo not drawn) | -2.2% (inactive) | 
C[C@H](CCC(=O)O)[C@H]1CC[C@H]2[C@@H]3CC[C@@H]4C[C@H](O)CC[C@]4(C)[C@H]3C[C@H](O)[C@]12C | -4.04% (inactive) | 
FC(F)OC(Cl)C(F)(F)F (stereo not drawn) | -4.77% (inactive) | 
O=P(O)(O)OC[C@H]1O[C@](O)(COP(=O)(O)O)[C@@H](O)[C@@H]1O | -7.33% (inactive) | 
O=c1n(CC2CO2)c(=O)n(CC2CO2)c(=O)n1CC1CO1 (stereo not drawn) | -10.6% (inactive) | 
CO/N=C(\C(=O)N[C@@H]1C(=O)N2C(C(=O)[O-])=C(C[n+]3cccc4c3CCC4)CS[C@H]12)c1csc(N)n1 | -7.09% (inactive) | 
CCN(CC)CCOC(=O)c1cccnc1 | -8.24% (inactive) | 

Compound | activity change, negative = inhibition | Potency
C[Si](C)(C)O[Si](C)(C)C | -1.72% (inactive) | 
O=P(O)(O)OP(=O)(O)O | -5.25% (inactive) | 
CC(=O)Oc1cccc(C(=O)O)c1OC(C)=O | -9.59% (inactive) | 
CN(C)CCC=C1c2ccccc2C(C)(C)c2ccccc21 |  | 56.2 µM (active)
CO[C@H]1C[C@@H]2CC[C@@H](C)[C@@](O)(O2)C(=O)C(=O)N2CCCC[C@H]2C(=O)O[C@H]([C@H](C)C[C@@H]2CC[C@@H](OC(=O)C(C)(CO)CO)[C@H](OC)C2)CC(=O)[C@H](C)/C=C(\C)[C@@H](O)[C@@H](OC)C(=O)[C@H](C)C[C@H](C)/C=C/C=C/C=C/1C | -3.32% (inactive) | 
NC(=O)CC[C@@H]1NC(=O)[C@H](Cc2ccccc2)NC(=O)[C@H](Cc2ccc(O)cc2)NC(=O)[C@@H](N)CSSC[C@@H](C(=O)N2CCC[C@H]2C(=O)N[C@@H](CCCN=C(N)N)C(=O)NCC(N)=O)NC(=O)[C@H](CC(N)=O)NC1=O | -5.64% (inactive) | 
Cc1cc(=O)c(C(=O)N[C@@H](C(=O)N[C@@H]2C(=O)N3C(C(=O)O)=C(CSc4nnnn4C)CS[C@H]23)c2ccc(O)cc2)c[nH]1 | 2.08% (inactive) | 
CCCCCCCCCCCCOCCCN | -8.37% (inactive) | 
CC(CN(C)C)CN1c2ccccc2Sc2ccc(C(F)(F)F)cc21 (stereo not drawn) | -9.53% (inactive) | 
Cc1ncc[nH]1 | -7.41% (inactive) | 
CC(=O)Oc1cc(C(F)(F)F)ccc1C(=O)O | -0.994% [at 54.9 µM] (inactive) | 
CCOc1ccc(S(=O)(=O)O)c2cccnc12 | -7.37% (inactive) | 
O=C(/C=C/c1cccc(F)c1)NC1CC1 | -4.5% (inactive) | 
COc1ccc(/C=N/NC(=O)c2ccncc2)c(C(=O)O)c1OC | -7.35% (inactive) | 
CNC(=O)OCc1cccc(COC(=O)NC)n1 | -5.41% (inactive) | 
O=C1c2ccccc2C(=O)C1c1ccc(F)cc1 | -7.49% (inactive) | 
Oc1ccc(Cl)c2c1CCC2 | -14.5% (inactive) | 
CC(O)CN(C)C (stereo not drawn) | -7.91% (inactive) | 
CO/N=C(/C(=O)N[C@@H]1C(=O)N2C(C(=O)O)=C(COC(N)=O)CS[C@H]12)c1ccco1 | -7.86% (inactive) | 
